BoNT-F LC inh: BoNT/F light chain protease inhibitors, primary screen, biochemical, flow cytometry, MLPCN library | Botulinum neurotoxin type F light chain protease (Clostridium botulinum) | Multiplex microsphere protease cleavage assay | inhibition, % at 10 µM | hit rate 0.22% among 360,000 | AID 588497, 2011; in the data active = inhibition above about 35%, passing the limit was not always enough; inconclusive = no clear call, values can overlap the other calls
BoNT-A LC inh2: BoNT/A light chain protease inhibitors, primary screen, biochemical, flow cytometry, MLPCN library; hit rate 0.17% among 360,000; multiplex microsphere protease substrate cleavage; inhibition, % at 10 µM
Autofluor counter: compound fluorescence in toxin protease inhibitor counterscreen | compound autofluorescence counterscreen, microsphere flow cytometry; hits give high values | fluorescence intensity (no concentration beside the values) | hit rate 3.1% among 360,000; in the data active = fluorescence intensity above about 16000; inconclusive = no clear call, values can overlap the other calls
Anthrax LF inh2: Bacillus anthracis LF protease inhibitors, primary screen, biochemical, multiplex microsphere, MLPCN library; multiplex microsphere protease cleavage assay; hit rate 0.12% among 360,000; inhibition, % at 10 µM; Lethal factor (Bacillus anthracis), P15917
MazEF act: activators of E. coli MazEF toxin-antitoxin RNase, primary screen, biochemical, fluorescence, uHTS | Endoribonuclease toxin MazF (Escherichia coli (strain K12)), P0AE70 | FAM/BHQ RNA-DNA oligo cleavage fluorescence, 5 h | activation, % at 20 µM | hit rate 0.32% among 350,000; in the data active = activation above about 50%
Hits are given with their value; 0 = inactive; ? = inconclusive; - = no result given. This is a sample that favours compounds with a hit; in the whole collection about 3.6% have one here. Rule as the data show it, unless noted: active = inhibition above about 30%; inconclusive = no clear call, values can overlap the other calls; inactive = below that.

SMILES	BoNT-F LC inh	BoNT-A LC inh2	Autofluor counter	Anthrax LF inh2	MazEF act
O=C(O)C1CCCCC1C(=O)Nc1ccc(S(=O)(=O)N2CCOCC2)cc1 (stereo not given)	0	0	0	0	0
COCCCn1c(SCC(=O)Nc2ccc(C)cc2)nc2ccccc2c1=O	0	0	0	0	0
O=C1CCCc2nc(N3CCN(Cc4ccccc4)CC3)ncc21	0	?	17293	0	0
COC(=O)[C@]12CCCCC=C1N(Cc1ccco1)C(=O)[C@H](CC(=O)NCc1cccc(C(F)(F)F)c1)C2	0	0	0	0	-
CCCNC(=O)C1(C)CCN(CCOc2ccc(Cl)cc2)C1 (stereo not given)	0	0	0	0	-
COCCn1c(-c2ccc(OC)cc2)c(-c2ccc(OC)cc2)oc1=O	0	0	0	0	0
O=C1C2CC=CCC2C(=O)N1c1n[nH]c(CCc2ccccc2)n1 (stereo not given)	0	?	18666	0	0
O=P(OC1CCCCC1)(OC1CCCCC1)C(O)c1c(Cl)cccc1Cl (stereo not given)	0	0	17127	0	0
CCOC(=O)Nc1ccc2c(COC(=O)C(NS(=O)(=O)c3ccc(Cl)cc3)C(C)O)cc(=O)oc2c1 (stereo not given)	0	0	0	0	0
CC(NS(=O)(=O)c1ccc(Cl)cc1)C(=O)OCC(=O)c1ccc[nH]1 (stereo not given)	0	0	0	0	0
O=C(Nc1ccccn1)C1CCN(S(=O)(=O)c2cccs2)CC1	0	0	0	0	0
COC(=O)c1ccc(OCC2c3cc(OC)c(OC)cc3CCN2C(=O)c2ccco2)cc1 (stereo not given)	0	0	19776	0	0
Cn1c2ccc(F)cc2c2ncn(CCCN(CCO)CCO)c(=O)c21	0	0	21356	0	0
OC[C@@H]1CN(Cc2cccs2)C[C@H](n2cnc3c(NCc4ccco4)ncnc32)O1	0	0	0	0	-
COc1cccc(-c2ccc(=O)n(CC(=O)Nc3cc4c(cc3NC(C)=O)OCCO4)n2)c1	0	?	21027	0	0
CCNC(=O)c1oc2c(c1C)C(=O)CC(C)(C)C2	0	0	20892	0	0
CCc1ccc(/C(C)=N/NC(=O)CNC(=O)/C=C/c2ccco2)cc1	0	0	0	0	0
Cc1cc(C)c(C#N)c(SCc2ccccc2)n1	0	0	0	0	0
COCCNC(=O)c1ccc2c(=O)n(Cc3ccco3)c(SCC(=O)NC3CCCC3)nc2c1	0	0	21828	0	0
Cc1ccccc1-n1c(C)nnc1SCc1nc2ccccc2s1	0	0	0	0	0
Cc1nc(Cc2nnc(SCC(=O)N3c4ccccc4NC(=O)C3(C)C)o2)cs1	0	0	0	0	0
Cn1c(=O)c2c(ncn2CC(=O)OCC(=O)NC2CCCc3ccccc32)n(C)c1=O (stereo not given)	0	?	22870	0	0
C[C@H]1Cn2cnc(C(=O)Nc3cccc(Cl)c3)c2C(=O)N1	0	0	0	0	0
CN1CCN(c2nc(-c3ccco3)cc(C(F)(F)F)n2)CC1	0	0	17518	0	0
CSc1ccc(Cl)c(C(=O)N2CCN(c3ncccn3)CC2)c1	0	0	0	0	0
SMILES	BoNT-F LC inh	BoNT-A LC inh2	Autofluor counter	Anthrax LF inh2	MazEF act
Clc1ccc(OCCCc2nc(-c3cccnc3)no2)c(Cl)c1	0	0	21481	0	0
Cc1ccc(CNC(=O)c2ccc(CNS(=O)(=O)c3ccc4c(c3)C(C)(C)C(=O)N4C)cc2)o1	0	0	0	0	102
CSc1nc2ccc(Nc3nc(N4CCOCC4)nc(N4CCOCC4)n3)cc2s1	0	0	23477	0	0
CCN(c1ccc(C)c(C)c1)S(=O)(=O)c1ccc2c(c1)CCN2C(=O)CCC(=O)O	0	0	0	0	0
O=C(Nc1nccs1)[C@@H]1CCCN1C(=O)c1cccs1	0	0	0	0	0
CN(C)c1ncc(S(=O)(=O)c2ccccc2)c(-c2ccc(Cl)cc2Cl)n1	0	?	22616	0	0
Cc1ccc(S(=O)(=O)N2CCN(C(=O)CN3CCOCC3)C2C(C)C)cc1 (stereo not given)	0	0	22471	0	0
O=C(CCS(=O)(=O)c1cccs1)Nc1ccc(C(=O)NCc2cccs2)cc1	0	0	22948	0	0
Cc1cc(C(=O)Nc2cccc(C(=O)O)c2)c(C)o1	0	?	22853	0	0
O=C(CCC(=O)N1CCN(S(=O)(=O)c2ccccc2)CC1)c1cccs1	0	?	20748	0	0
Cc1ccc(NC(=O)c2noc3c2CCCCC3)cc1C	0	0	16801	0	0
COc1ccc2c(c1)CCC1C2=NN(/C(C)=C/C(C)=O)C1c1cccc(F)c1 (stereo not given)	0	0	62503	0	0
CN(C)/C=C/C(=O)c1ccc2noc(-c3cccc(F)c3)c2c1	0	0	0	0	0
CCOC(=O)c1ccc(S(=O)(=O)Nc2cc(C(C)(C)C)no2)cc1	0	0	24179	0	0
CCc1noc(C)c1C(=O)N1CCN(S(=O)(=O)c2c(C)cc(C)cc2C)CC1	0	0	0	0	0
CCCCCCn1cc(CN2CC(N(C)C)CS2(=O)=O)nn1 (stereo not given)	0	0	0	0	-
O=C(Nc1ccc2c(c1)nc1n2CCOC1)C1CCCCC1	0	0	0	0	0
COC(=O)C1=C(O)CSC1=Nc1cccc(C(F)(F)F)c1	0	0	17678	0	0
O=C(O)c1cn(-c2ccccc2)nc1-c1ccc(Cl)cc1	0	0	17250	0	0
O=C(CSc1nc2ccccc2s1)c1cc2ccccc2o1	0	0	23696	0	0
Cc1nc2ccccc2n1/N=C/c1cccnc1	0	0	24451	0	0
O=C(Nc1ccccc1)N(CCCN1CCOCC1)Cc1ccccc1F	0	0	0	0	0
CC(=O)c1ccc(NC(=O)CSCCO)cc1	0	0	19947	0	0
COc1ccc(S(=O)(=O)N(C)CC(=O)N2CCN(C)CC2)cc1C	0	0	23309	0	0
CC(=O)C1C(c2ccncc2)NC(=O)NC1(O)C(F)(F)F (stereo not given)	0	0	22926	0	0
SMILES	BoNT-F LC inh	BoNT-A LC inh2	Autofluor counter	Anthrax LF inh2	MazEF act
Cc1ccc(CN2CC(C(=O)NCC(=O)Nc3c(C)cccc3C)CC2=O)cc1 (stereo not given)	0	0	?	0	0
Cc1ccc(-c2nc(CNC(=O)c3ccco3)cs2)cc1	0	0	0	0	0
CC(Sc1nnc(-c2cccs2)n1Cc1ccccc1)C(=O)NCc1ccc2c(c1)OCO2 (stereo not given)	0	0	0	0	64.1
COc1ccccc1NC(=O)NC(N)=O	0	0	21653	0	0
CO[C@H](C(=O)N(C)C[C@@H]1OCc2ccccc2-c2c(n(C)c3ccccc23)C(=O)N([C@H](C)CO)C[C@@H]1C)c1ccccc1	0	0	0	0	0
CCOC(=O)C(C)Sc1ncnc2nc[nH]c12 (stereo not given)	0	?	24038	0	0

Source: PubChem (several laboratories)
